# Laboratory results as given in PubChem BioAssay (NCATS).
# Results filed as inconclusive are left out. Entries that show only a call come without a potency. Activity calls are given as the source filed them. The call rests on the fitted dose curve; in most records, active means well fitted activation curve with a large enough effect; inconclusive means small, poorly fitted or top-dose-only effect; inactive means flat fitted curve, though single readings scatter.
# Target: Nuclear receptor subfamily 1 group I member 3 (Homo sapiens) (UniProt Q14994)
# Sequence (Q14994 whole entry, looked up): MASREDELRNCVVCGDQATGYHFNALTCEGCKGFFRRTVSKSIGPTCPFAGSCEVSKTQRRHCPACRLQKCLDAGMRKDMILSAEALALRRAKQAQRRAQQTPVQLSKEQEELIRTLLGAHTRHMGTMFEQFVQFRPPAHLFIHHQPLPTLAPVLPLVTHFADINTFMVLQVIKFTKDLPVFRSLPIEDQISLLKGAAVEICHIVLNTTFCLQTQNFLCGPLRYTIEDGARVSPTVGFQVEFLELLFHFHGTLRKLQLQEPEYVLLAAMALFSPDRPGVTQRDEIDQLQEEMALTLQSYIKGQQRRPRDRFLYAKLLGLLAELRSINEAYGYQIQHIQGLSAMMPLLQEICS
# Assay: Primary qHTS for agonist of constitutive androstane receptor (CAR) against the NCATS DSHEA and TCM libraries (AID 1794839);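 on activation: HepG2 cells expressing human CAR with a CYP2B6 reporter plus PK11195 antagonist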
# Conditions: CAR agonist reporter cells, qHTS luminescence; Potency: CAR antagonist co-added at 0.75 µM unless noted; series mostly up to 40 µM
# Excerpt: National Center for Advancing Translational Sciences (NCATS), Rockville, MD
# National Institute of Health (NIH), Bethesda, Maryland
# Dietary Supplements and Natural Products have minor oversight of their safety and efficacy. We assembled a collection of Dietary Supplements and Natural Products (DSNP) as well as Traditional Chinese Medicinal (TCM) Plant extracts, which were screened against an in vitro panel of assays, including a liver cytochrome p450 enzyme panel, CAR/PXR signaling pathways, and P-gp transporter assays, to assess their activity. This pipeline facilitated the interrogation of Natural Product-Drug Interaction (NaPDI) through prominent metabolizing pathways. In addition, we compared the activity profiles of the DSNP/TCM substances with those of an approved drug collection. Many of the approved drugs have well-annotated mechanisms of action (MOA) while the MOAs for most of the DSNP and TCM samples remain unknown. Based on the premise that compounds with similar activity profiles tend to share similar targets or MOA, we clustered the library activity profiles to identify overlap with the NCATS Pharmaceutical Collection to predict the MOAs of the DSNP/TCM substances. Overall, we highlight four significant bioactivity profiles (measured by p-values) as examples of this prediction.
# To this end, we profiled both collections for potential CAR and/or PXR activity, employing a previously published 1536-well qHTS assay.
# PROTOCOL TABLE (as described by Inglese J, Shamu CE and Guy RK. 2007)
# SEQUENCE No. (e.g., 1, 2, 3, etc.); […] (e.g., Cells, Incubation, Reagent, etc.); VALUE; DESCRIPTION.
# 1; Cells; 4 uL; 1536-well white Greiner assay plate.
# 2; Incubation; 5 hours; 37C, 95% humidity, 5% CO2.
# 3; Compounds; 23 nL; Kalypsis pin tool (Wako USA) equipped with 1536-well pin head to transfer to the assay plates.
# 4; Reagent; 1 uL; 0.75 uM PK11195 (final concentration).
# 5; Incubation; 24 hours; 37C, 5% CO2.
# 6; Detection Reagent 1; 1 uL; CellTiter-Fluor (Promega).
# 7; Incubation; 1 hour; 37C, 5% CO2.
# 8; Detector 1; Fluorescence intensity; ViewLux plate reader (excitation 405 nm, emission 540 nm).
# 9; Detection Reagent 2; 4 uL; ONE-Glo Luciferase reagent (Promega).
# 10; Incubation; 30 min; room temperature.
# 11; Detector 2; Luminescence intensity; ViewLux.
# NOTES (numbers refer to Sequence numbers above)
# 1. 4 µL of HepG2-CYP2B6-hCAR cells at 6.25 x 10^5 cells/mL (2,500 cells/well) were dispensed using a Multidrop Combi dispenser in tissue culture-treated 1536-well white assay plates (Greiner Bio-One) in the same culture media, without geneticin and blasticidin included.
# 2. Plates were incubated for 5 hours at 37 degrees C, 95% humidity, and 5% CO2 to allow for cell attachment.
# 3. Compounds (final concentrations of most substances ranged from 15.6 nM to 31.9 µM), positive control (for agonist mode: 6-(4-Chlorophenyl)imidazo[2,1-b][1,3]thiazole-5-carbaldehyde O-(3,4-dichlorobenzyl)oxime (CITCO) with a final concentration range 2.8 nM to 92 µM were transferred (23 nL) via pintool (Wako Automation).
# 4. After compound transfer, plates were dispensed with 1 µL of the known hCAR antagonist PK11195 (final concentration of 0.75 µM) in the agonist mode using a BioRAPTR FRDTM.
# 6. 1 µL of CellTiter-Fluortrade mark (Promega, Madison, Wisconsin) was added using a BioRAPTR FRDTM.
# 8. Fluorescence intensity (Ex/Em = 405 nm/540 nm) is obtained using the ViewLux plate reader to determine cell viability.
# 9. 4 µL of ONE-Glotrade mark Luciferase reagent (Promega) was added to each well using the BioRAPTR FRDTM,
# 10. Luminescence intensity is read using the ViewLux detector.
# Inglese J, Shamu CE and Guy RK, Reporting data from high throughput screening of small molecule libraries, Nature Chemical Biology, 2007, 3(8): 438-441. doi.org/10.1038/nchembio0807-438.
# Potency means the concentration at half of the fitted maximal effect.
row,SMILES,Potency
1,C=CCc1ccc2c(c1)OCO2,inactive
2,C=C(C)[C@@H]1CCC(C)=C[C@H]1c1c(O)cc(CCCCC)cc1O,31.6 µM [setting not given] (active)
3,COC(=O)C1=CO[C@@H](C)[C@@H]2CN3CC[C@@]4(C(=O)Nc5ccccc54)[C@@H]3CC12 (some centres not stated),inactive
4,COc1cc2c(cc1O)C[C@H]1c3c(cc(OC)c(O)c3-2)CCN1C,12.6 µM (active)
5,COc1ccc2c(c1O)-c1c(OC)c(OC)cc3c1[C@H](C2)N(C)CC3,inactive
6,CCCCCCCCCCCCCCCCCCCC(=O)O,inactive
7,CC[C@@H]1CN2CC[C@]3(C(=O)Nc4ccccc43)[C@@H]2C[C@@H]1/C(=C\OC)C(=O)OC,inactive
8,N#CC(O[C@@H]1O[C@H](CO[C@@H]2O[C@H](CO)[C@@H](O)[C@H](O)[C@H]2O)[C@@H](O)[C@H](O)[C@H]1O)c1ccccc1 (some centres not stated),inactive
9,COc1cc2c(cc1O)CC1NCCc3cc(OC)c(OC)c-2c31 (configuration not stated),inactive
10,C=C[C@H]1CN2CC[C@@]3(C(=O)Nc4ccccc43)[C@@H]2C[C@@H]1/C(=C\OC)C(=O)OC,inactive
11,C=C[C@H]1CN2CCc3c([nH]c4ccccc34)[C@H]2C[C@@H]1/C(=C\OC)C(=O)OC,inactive
12,COC1=C[C@@]23CCN(C)[C@H](Cc4ccc(OC)c(O)c42)C3=CC1=O,inactive
